Values joined by “and” are separate entries in the source; they are usually repeats but may differ in a detail not shown here. Equal entries are not always repeated. Results filed as inconclusive are left out. Some compounds were tested as several samples or in several runs, with calls that do not always agree. Active and inactive are the calls of the source. Unless noted, the call rests on the fitted dose curve; in most records, active means well fitted curve in the direction sought with a large enough effect; inconclusive means small, poorly fitted or top-dose-only effect, or another doubt; inactive means no such curve, though single readings can be large; an effect the other way counts as inactive or inconclusive.
Columns and labels:
[1] = target: Thyroid hormone receptor beta (Homo sapiens) (UniProt P10828); experiment: qHTS assay for small molecule antagonists of thyroid hormone receptor beta signaling (AID 588547; active means well fitted inhibition curve with a large enough effect in the signal ratio, with a control signal flat, not every such curve was filed as active; the % refers to the signal ratio;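 further: cells stimulated with 0.4 nM T3 agonist during compound exposure; series mostly up to about 77 µM; on the % scale 0 is the no-effect control and ±100 the full control effect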); conditions: TR-UAS-bla HEK293, beta-lactamase ratio, antagonist mode, 18 h
Procedure, shortened: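 TR-UAS-bla GripTite HEK293 cells in 2% charcoal/dextran FBS medium were preincubated 4 h at 37 C, given compound (0.59 nM to 92 uM) plus 0.4 nM T3 (final) for 18 h, then CCF4 for 2 h at RT; Hill fit gave IC50.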

[2] = target: Voltage-gated inwardly rectifying potassium channel KCNH2 (Homo sapiens) (UniProt Q12809); experiment: qHTS Assay for Small Molecule Inhibitors of the Human hERG Channel Activity (AID 588834);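 further: lower thallium flux fluorescence means stronger hERG block; nearly all actives have a fitted effect of over 50% in size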; further: potency means the concentration at half of the fitted maximal effect
Procedure, shortened: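 Kinetic FDSS fluorescence; U2OS + hERG BacMam (~100 virus particles/cell); FluxOR Tl+ flux; ~10 min cpd; AC50 (Hill).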

[3] = target: Luciferin 4-monooxygenase (Photinus pyralis) (UniProt P08659); experiment: Biochemical firefly luciferase enzyme assay for NPC (AID 624030);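 further: purified P. pyralis luciferase at 10 nM with luciferin and ATP substrate; series mostly up to about 59 µM; 0% = DMSO and -100% = full luciferase inhibition by PTC124 control; nearly all actives have a fitted effect of over 70% in size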
Procedure, shortened: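 Counter-screen for direct inhibition of the luciferase enzyme by approved-drug library compounds, run at 10 nM enzyme in 50 mM Tris acetate (final). Luminescence was read within 5 min of enzyme-buffer addition and normalized to PTC124 versus DMSO (0%).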

[4] = S16 Schwann cell viability assay (CellTiter-Glo assay) (AID 624031);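 further: native untransfected S16 rat Schwann cells; cellular ATP luminescence as a viability measure; series mostly up to about 58 µM; plate controls were DMSO-treated cells for no effect and cell-free wells for full effect; nearly all actives have a fitted effect of over 70% in size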
Procedure, shortened: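 Following overnight culture in 10% FBS DMEM, parental S16 rat Schwann cells are dosed for 24 h at 37 °C. Viability is read as CellTiter-Glo luminescence and expressed as % activity relative to DMSO (0%) and no-cell wells.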

[5] = S16 Schwann cell PMP22 intronic element firefly luciferase assay (AID 624032);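 further: series mostly up to about 58 µM; plate controls were DMSO for no effect and PTC124 positive control mean for full effect; nearly all actives have a fitted effect of over 30% in size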
Procedure, shortened: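 Rat S16 Schwann cells stably carrying a PMP22 intronic element-driven Fluc reporter were seeded overnight, then exposed to compounds for 24 h at 37 °C. Luminescence was normalized to PTC124 (positive control) and DMSO (0% activity).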

[6] = S16 Schwann cell PMP22 intronic element beta-lactamase assay (AID 624044; calls by dose curve;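 further: 0% = DMSO and -100% = potassium clavulanate positive control; nearly all actives have a fitted effect of over 15% in size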)
Procedure, shortened: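 Rat S16 Schwann cells with beta-Lac driven by a PMP22 intronic element, compound-treated 24 h at 37 °C. LiveBLAzer FRET B/G read: 460 nm normalized to potassium clavulanate vs DMSO; 535 nm FRET as viability; concentration-effect curves classified.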

[7] = target: Glutaminase kidney isoform, mitochondrial (Homo sapiens) (UniProt O94925); experiment: qHTS for Inhibitors of Glutaminase (GLS): LOPAC Validation (AID 624146); further: nearly all actives have a fitted effect of over 60% in size; further: potency means the concentration at half of the fitted maximal effect
Procedure, shortened: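 Human kidney-isoform GLS in 45 mM KH2PO4 pH 8.2, 0.02% Tween-20, with compound, started with 1mM L-Glutamine (added stock). Glutamate oxidase/HRP/Amplex red coupled fluorescence read at start and after 30 min at RT.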

[8] = qHTS of Trypanosoma Brucei Inhibitors: LOPAC Validation (AID 624147); further: 0% is about no effect
Procedure, shortened: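 Glycolytic pyruvate kinase of T. brucei was incubated with substrate, test compound and 130 uM ADP for 45 minutes at room temperature. Luminescent Kinase-Glo Plus signal was measured after 10 minutes.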

[9] = target: Glucagon-like peptide 1 receptor (Homo sapiens) (UniProt P43220); experiment: qHTS of GLP-1 Receptor Agonists: LOPAC Validation (AID 624148);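 further: 0% is about no effect; higher luminescence signal means agonism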
Procedure, shortened: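 HEK293 cells stably co-expressing a cAMP-responsive luciferase reporter and a hypersensitive GLP-1R were plated 12 h at 37 °C and exposed to compounds for 4-6 hr at 37 °C, 5% CO2. Luminescence was read 12 min after adding detection reagent.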

[10] = qHTS of Nrf2 Activators: LOPAC Validation (AID 624149); further: 0% is about no effect
Procedure, shortened: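 Luminescence read-out of ARE-luciferase activation: AREc32_Fluc cells treated with compounds for 24 hr at 37 deg C, then lysed with Steady-Glo for 30 min at room temperature before reading.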

Thyroid hormone receptor beta (Homo sapiens), sequence (P10828 whole entry, looked up): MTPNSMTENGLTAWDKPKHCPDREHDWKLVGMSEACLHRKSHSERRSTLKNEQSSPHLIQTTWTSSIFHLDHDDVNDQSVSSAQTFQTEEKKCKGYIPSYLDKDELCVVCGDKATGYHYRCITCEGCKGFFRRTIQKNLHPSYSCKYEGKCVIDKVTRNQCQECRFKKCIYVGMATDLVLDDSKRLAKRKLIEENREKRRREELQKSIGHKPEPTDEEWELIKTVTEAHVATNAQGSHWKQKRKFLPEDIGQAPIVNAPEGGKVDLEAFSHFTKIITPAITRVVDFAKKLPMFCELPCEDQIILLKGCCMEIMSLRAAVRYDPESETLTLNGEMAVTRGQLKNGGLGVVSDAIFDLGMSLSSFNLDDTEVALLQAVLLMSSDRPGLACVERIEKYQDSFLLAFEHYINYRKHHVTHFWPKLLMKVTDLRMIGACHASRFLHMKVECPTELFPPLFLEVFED
Glucagon-like peptide 1 receptor (Homo sapiens), sequence (P43220 whole entry, looked up): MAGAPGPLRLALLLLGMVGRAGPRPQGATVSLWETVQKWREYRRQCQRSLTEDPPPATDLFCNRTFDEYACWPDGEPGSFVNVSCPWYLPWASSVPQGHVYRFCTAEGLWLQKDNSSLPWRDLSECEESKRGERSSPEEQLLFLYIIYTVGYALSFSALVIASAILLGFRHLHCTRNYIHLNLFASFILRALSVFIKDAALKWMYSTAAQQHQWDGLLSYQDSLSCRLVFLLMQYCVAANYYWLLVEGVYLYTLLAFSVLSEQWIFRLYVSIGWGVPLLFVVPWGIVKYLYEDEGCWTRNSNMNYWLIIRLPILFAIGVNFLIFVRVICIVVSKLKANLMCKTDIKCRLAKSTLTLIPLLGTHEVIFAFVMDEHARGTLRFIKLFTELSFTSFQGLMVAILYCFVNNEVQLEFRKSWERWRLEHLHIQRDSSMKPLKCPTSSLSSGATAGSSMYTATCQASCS
Luciferin 4-monooxygenase (Photinus pyralis), sequence (P08659 whole entry, looked up): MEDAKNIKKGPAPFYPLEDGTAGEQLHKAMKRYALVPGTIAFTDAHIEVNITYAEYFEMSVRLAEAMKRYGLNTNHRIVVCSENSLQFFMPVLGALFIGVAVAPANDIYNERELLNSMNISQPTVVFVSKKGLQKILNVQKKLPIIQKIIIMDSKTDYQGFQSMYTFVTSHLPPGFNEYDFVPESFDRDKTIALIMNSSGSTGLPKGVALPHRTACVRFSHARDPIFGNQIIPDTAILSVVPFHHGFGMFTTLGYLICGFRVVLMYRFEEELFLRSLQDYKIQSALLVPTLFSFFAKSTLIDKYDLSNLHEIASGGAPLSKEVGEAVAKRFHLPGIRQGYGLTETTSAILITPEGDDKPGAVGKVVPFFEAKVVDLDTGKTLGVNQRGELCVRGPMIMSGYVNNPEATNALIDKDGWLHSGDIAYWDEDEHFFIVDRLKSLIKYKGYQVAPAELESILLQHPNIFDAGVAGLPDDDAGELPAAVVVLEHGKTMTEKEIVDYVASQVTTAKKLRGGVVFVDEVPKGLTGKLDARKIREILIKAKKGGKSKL
Voltage-gated inwardly rectifying potassium channel KCNH2 (Homo sapiens), sequence (Q12809 whole entry, looked up): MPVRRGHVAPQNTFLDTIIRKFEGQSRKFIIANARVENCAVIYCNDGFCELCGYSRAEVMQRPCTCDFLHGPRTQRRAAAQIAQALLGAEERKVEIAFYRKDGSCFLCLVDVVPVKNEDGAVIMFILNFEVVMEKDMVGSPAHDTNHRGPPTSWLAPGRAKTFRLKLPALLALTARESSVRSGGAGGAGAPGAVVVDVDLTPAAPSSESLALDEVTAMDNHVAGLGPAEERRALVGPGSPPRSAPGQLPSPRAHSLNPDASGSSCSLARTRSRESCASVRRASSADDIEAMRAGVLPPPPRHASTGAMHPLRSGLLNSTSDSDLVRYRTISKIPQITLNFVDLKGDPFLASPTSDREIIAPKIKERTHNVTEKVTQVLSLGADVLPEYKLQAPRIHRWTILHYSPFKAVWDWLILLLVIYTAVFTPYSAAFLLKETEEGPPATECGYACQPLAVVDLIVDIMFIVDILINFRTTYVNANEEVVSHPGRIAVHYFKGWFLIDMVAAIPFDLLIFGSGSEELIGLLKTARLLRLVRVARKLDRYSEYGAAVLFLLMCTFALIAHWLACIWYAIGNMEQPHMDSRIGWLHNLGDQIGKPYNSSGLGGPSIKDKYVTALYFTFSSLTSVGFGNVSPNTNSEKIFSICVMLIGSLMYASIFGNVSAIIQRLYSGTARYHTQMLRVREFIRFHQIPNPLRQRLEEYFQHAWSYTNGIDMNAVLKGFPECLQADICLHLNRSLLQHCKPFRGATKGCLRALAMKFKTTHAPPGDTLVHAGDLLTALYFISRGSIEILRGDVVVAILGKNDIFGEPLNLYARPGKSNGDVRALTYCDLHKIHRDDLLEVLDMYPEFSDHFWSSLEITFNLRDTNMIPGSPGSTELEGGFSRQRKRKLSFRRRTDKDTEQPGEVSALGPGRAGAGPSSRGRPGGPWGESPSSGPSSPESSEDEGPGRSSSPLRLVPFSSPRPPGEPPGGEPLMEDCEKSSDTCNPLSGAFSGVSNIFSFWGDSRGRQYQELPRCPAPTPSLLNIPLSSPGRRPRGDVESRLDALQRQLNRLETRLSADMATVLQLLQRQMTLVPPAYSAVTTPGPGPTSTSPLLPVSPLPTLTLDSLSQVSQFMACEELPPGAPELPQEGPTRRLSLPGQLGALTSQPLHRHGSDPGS
Glutaminase kidney isoform, mitochondrial (Homo sapiens), sequence (O94925 whole entry, looked up, canonical isoform): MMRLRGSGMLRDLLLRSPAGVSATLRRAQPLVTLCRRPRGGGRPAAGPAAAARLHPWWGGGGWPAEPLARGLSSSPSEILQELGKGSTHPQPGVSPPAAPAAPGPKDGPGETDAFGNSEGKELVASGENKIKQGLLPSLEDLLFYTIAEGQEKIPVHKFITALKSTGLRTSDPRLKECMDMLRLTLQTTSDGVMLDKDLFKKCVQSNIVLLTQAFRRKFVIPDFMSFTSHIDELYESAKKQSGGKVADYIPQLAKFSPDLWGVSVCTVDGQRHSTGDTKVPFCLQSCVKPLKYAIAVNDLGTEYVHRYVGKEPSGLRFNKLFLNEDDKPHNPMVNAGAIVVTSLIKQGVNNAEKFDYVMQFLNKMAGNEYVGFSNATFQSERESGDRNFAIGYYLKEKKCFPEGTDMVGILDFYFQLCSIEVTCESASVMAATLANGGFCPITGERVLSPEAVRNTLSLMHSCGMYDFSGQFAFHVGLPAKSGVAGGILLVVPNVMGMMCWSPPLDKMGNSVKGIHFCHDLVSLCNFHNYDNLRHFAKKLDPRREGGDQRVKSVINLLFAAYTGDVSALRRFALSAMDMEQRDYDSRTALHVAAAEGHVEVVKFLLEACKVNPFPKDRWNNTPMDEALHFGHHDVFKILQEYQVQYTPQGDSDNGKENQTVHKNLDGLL

CCCCNC(=O)NS(=O)(=O)c1ccc(C)cc1
inactive: activity change % (negative = inhibition) [1] -17.2% and -10.1% | Potency [2] | Potency [3] | Potency [4] | Potency [5] | Potency [6] | Potency [7] | outcome [8] | outcome [9] | outcome [10]

Cc1nc2ccccn2c(=O)c1CCN1CCC(C(=O)c2ccc(F)cc2)CC1
inactive: Potency [3] | Potency [4] | Potency [5] | Potency [6] | Potency [7] | outcome [8] | outcome [9] | outcome [10]
active: Potency [2] 1.12 µM and 4.47 µM

C[C@]12CCC(=O)C=C1CC[C@@H]1[C@@H]2C(=O)C[C@@]2(C)[C@H]1CC[C@]2(O)C(=O)CO
inactive: activity change % (negative = inhibition) [1] 8.91% | Potency [2] | Potency [7] | outcome [8] | outcome [9] | outcome [10]

CCCCCN(CCCCC)C(=O)C(CCC(=O)O)NC(=O)c1ccc(Cl)c(Cl)c1 (centres undefined)
inactive: Potency [2] | Potency [3] | Potency [4] | Potency [5] | Potency [6] | Potency [7] | outcome [8] | outcome [9] | outcome [10]

NS(=O)(=O)c1cc2c(cc1Cl)NC(C1CC3C=CC1C3)NS2(=O)=O (centres undefined)
inactive: Potency [2] | Potency [3] | Potency [4] | Potency [5] | Potency [6] | Potency [7] | outcome [8] | outcome [9] | outcome [10]

O=C(CCNNC(=O)c1ccncc1)NCc1ccccc1
inactive: Potency [2] | Potency [3] | Potency [4] | Potency [5] | Potency [6] | Potency [7] | outcome [8] | outcome [9] | outcome [10]

C[C@]12C=CC(=O)C=C1CC[C@H]1[C@@H]3C[C@@H](O)[C@](O)(C(=O)CO)[C@@]3(C)C[C@H](O)[C@@]12F
inactive: activity change % (negative = inhibition) [1] -4.06% | Potency [2] | Potency [7] | outcome [8] | outcome [9] | outcome [10]

Cc1ccc(S(=O)(=O)NC(=O)NN2CCCCCC2)cc1
inactive: activity change % (negative = inhibition) [1] 5.89% | Potency [2] | Potency [3] | Potency [4] | Potency [5] | Potency [6] | outcome [8] | outcome [9] | outcome [10]
active: Potency [7] 10 µM

COc1cc(Cc2cnc(N)nc2N)cc(OC)c1OC
inactive: activity change % (negative = inhibition) [1] -6.78% | Potency [2] | Potency [3] | Potency [4] | Potency [5] | Potency [6] | Potency [7] | outcome [8] | outcome [9]

Cc1cc(C)c(/C=C2\C(=O)Nc3ccccc32)[nH]1
active: Potency [2] 25.1 µM and 7.94 µM
inactive: Potency [3] | Potency [4] | Potency [5] | Potency [6] | Potency [7] | outcome [8] | outcome [10]

CC(=O)OCC1=C(C(=O)O)N2C(=O)[C@@H](NC(=O)Cc3cccs3)[C@H]2SC1
inactive: Potency [2] | Potency [3] | Potency [4] | Potency [5] | Potency [6] | Potency [7] | outcome [8] | outcome [9] | outcome [10]

C[N+](C)(C)CCOC(=O)CCC(=O)OCC[N+](C)(C)C
inactive: Potency [2] | Potency [3] | Potency [4] | Potency [5] | Potency [7] | outcome [8] | outcome [9] | outcome [10]

CSc1ccc(C(=O)c2[nH]c(=O)[nH]c2C)cc1
inactive: Potency [2] | Potency [3] | Potency [4] | Potency [5] | Potency [7] | outcome [8] | outcome [9] | outcome [10]

CCCOc1ccccc1-c1nc2n[nH]nc2c(=O)[nH]1
inactive: Potency [2] | Potency [3] | Potency [4] | Potency [5] | Potency [7] | outcome [8] | outcome [9] | outcome [10]

CN1CCN(C2=Nc3ccccc3Oc3ccc(Cl)cc32)CC1
inactive: Potency [3] | Potency [4] | Potency [5] | Potency [7] | outcome [8] | outcome [9] | outcome [10]
active: Potency [2] 11.2 µM and 10 µM

CCc1cccc(N(C)C(N)=Nc2cccc3ccccc23)c1
active: Potency [2] 8.91 µM
inactive: Potency [3] | Potency [4] | Potency [5] | Potency [7] | outcome [8] | outcome [9] | outcome [10]

CCCCNc1ccc(C(=O)OCCN(C)C)cc1
inactive: Potency [2] | Potency [3] | Potency [4] | Potency [5] | Potency [7] | outcome [8] | outcome [9] | outcome [10]

Cc1nnc(SCC2=C(C(=O)O)N3C(=O)[C@@H](NC(=O)Cn4cnnn4)[C@H]3SC2)s1
inactive: Potency [2] | Potency [3] | Potency [4] | Potency [5] | Potency [7] | outcome [8] | outcome [9] | outcome [10]

C=CCc1ccccc1OCC(O)CNC(C)C (centres undefined)
inactive: Potency [3] | Potency [4] | Potency [5] | Potency [7] | outcome [8] | outcome [9] | outcome [10]
inactive and 11.2 µM (active): Potency [2]

CCO/C([O-])=N/c1c[n+](N2CCOCC2)no1
inactive: Potency [2] | Potency [3] | Potency [4] | Potency [5] | Potency [7] | outcome [8] | outcome [9] | outcome [10]

CCn1ccnc1CC1COc2ccccc2O1 (centres undefined)
inactive: Potency [2] | Potency [3] | Potency [4] | Potency [5] | Potency [7] | outcome [8] | outcome [9] | outcome [10]

NCCCNCCSP(=O)(O)O
inactive: Potency [2] | Potency [3] | Potency [4] | Potency [5] | Potency [7] | outcome [8] | outcome [9] | outcome [10]

CC(C)NNC(=O)c1ccncc1
inactive: Potency [2] | Potency [3] | Potency [4] | Potency [5] | Potency [7] | outcome [8] | outcome [9] | outcome [10]

From PubChem BioAssay (NCATS)
